The panel holds about 83,000 compounds, 20% with a hit somewhere; the sample as a whole holds those more often.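 96-well plates, one dose, 48 hours. Percent growth reported; active if below 10.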 A number with no mark means an inactive call. The source made the active and inactive calls.
Columns and labels:
Test in all cases: NCI-60 one-dose screen, 48 h (100 = growth as untreated, 0 = no growth, -100 = all killed)
Conditions in all cases: 10 µM
HCT-15 colon = system: HCT-15 colon
HT29 colon = system: HT29 colon
SNB-75 CNS = system: SNB-75 CNS
SNB-19 CNS = system: SNB-19 CNS
U251 CNS = system: U251 CNS
PC-3 prostate = system: PC-3 prostate
SK-MEL-5 melanoma = system: SK-MEL-5 melanoma
LOX IMVI melanoma = system: LOX IMVI melanoma
SK-MEL-28 melanoma = system: SK-MEL-28 melanoma
UACC-62 melanoma = system: UACC-62 melanoma

Row | Structure (SMILES) | growth (HCT-15 colon) | growth (HT29 colon) | growth (SNB-75 CNS) | growth (SNB-19 CNS) | growth (U251 CNS) | growth (PC-3 prostate) | growth (SK-MEL-5 melanoma) | growth (LOX IMVI melanoma) | growth (SK-MEL-28 melanoma) | growth (UACC-62 melanoma)
1 | CCOC(=O)CNC(=O)CN(Cc1ccccc1)C(=O)[C@@]1(C)CCC[C@]2(C)[C@H]3C[C@H]4C(C(C)C)=C[C@]3(CC[C@H]21)[C@@H]1C(=O)OC(=O)[C@@H]14 | 18% | 42% | 81.7% | 67.7% | 44.4% | 39.2% | 83.5% | 24% | 82.5% | 
2 | CCN1CCN(c2ccc(NC(=O)Nc3ccc(-c4cc(C(=O)NC(C)C)c5ncccc5n4)cc3)cc2C(F)(F)F)CC1 | -93.5% (active) | -82.3% (active) | -94.3% (active) | -81.7% (active) | -89.5% (active) | -55.3% (active) | -100% (active) | -100% (active) | -98.9% (active) | 
3 | COc1ccc2nc(Nc3cccc(NC(=O)c4ccc(CN5CCN(C)CC5)c(C(F)(F)F)c4)c3)ccc2c1 | -83.4% (active) | -73.9% (active) | -39.5% (active) | -96.8% (active) | -77.5% (active) | -8.06% (active) | -100% (active) | -100% (active) | -96.9% (active) | 
4 | C=C1CCC2C3(C)COC(c4c(F)cccc4F)OC3CCC2(C)C1C/C=C1/C(=O)OCC1O (stereo not given) | -18.7% (active) | 3.23% (active) | 23.2% | -7.73% (active) | -94.2% (active) | 5.05% (active) | -65.5% (active) |  | -51.2% (active) | 
5 | CC1=C2C(=C[C@@](C)(CO)[C@@H]2O)/C(=N\N)[C@](C)(O)C12CC2 | -17.1% (active) | -11% (active) | -85.1% (active) | -16% (active) | 12% | 6.9% (active) | -61.1% (active) | -64.3% (active) | -67.2% (active) | 
6 | O=c1oc2ccc(-c3ccc(F)cc3F)cc2c(=O)n1-c1ccc(F)cc1 | 5.32% (active) | 59.6% | -14% (active) | 13.3% | 18% | 0.638% (active) | -77.9% (active) | 1.46% (active) | -0.667% (active) | 
7 | O=c1cc(-c2ccccc2)oc2cc(OCCCNCc3ccccc3)cc(O)c12 | -67.1% (active) | -59.7% (active) | 23.9% | 48.2% | -79.8% (active) | -0.767% (active) | -99.6% (active) | -97.8% (active) | -88.8% (active) | 
8 | COC(=O)c1c(C(=O)OC)c2n(c1C)[C@@H]([C@@H](C)[C@H]1CC[C@H]3[C@@H]4CCC5=CC(=O)CC[C@]5(C)[C@H]4CC[C@]13C)SC2 | 22.2% | 32.9% | 51.1% | 54.2% | 38.9% | 8.05% (active) | -87% (active) | 28.4% | 43.1% | 
9 | O=C(Nc1cccc(C(F)(F)F)c1)c1cncc(C#Cc2cnc3ccc(N4CCOCC4)nn23)c1 | -16.7% (active) | 5.68% (active) | -39.9% (active) | -6.03% (active) | -3.92% (active) | 6.2% (active) | -66.9% (active) | -87.9% (active) | -17.8% (active) | 
10 | CN(C(=O)c1ccc(C(F)(F)F)cc1C(F)(F)F)c1sc2c(c1C#N)CCC(=O)C2 | 10.4% | 106% | 105% | 88.7% | -11.7% (active) | 0.435% (active) | 25.9% | 29.2% | 106% | 
11 | O=C(N=Nc1c(O)[nH]c2ccc(Br)cc12)c1ccc2nc(-c3ccccc3)[nH]c2c1 | 63.2% | -41.1% (active) | -46.7% (active) | -47.8% (active) | -95.2% (active) | -84.5% (active) | -58.9% (active) |  | -98.4% (active) | -96% (active)
12 | O=c1[nH]n(C(=S)N/N=C/c2ccc(F)cc2)c(=O)c2ccccc12 | 22.9% | 58.1% | 97.4% | 47.6% | 25.6% | 58.1% | 73.1% | -24.9% (active) | 91.5% | 
13 | COC[C@@H](CC(C)C)N=C1N/C(=C\c2ccc3ncsc3c2)C(=O)N1C | 2.01% (active) | 6.85% (active) | 27.5% | 14.6% | 15.4% | 23.6% | -57.3% (active) | -51.2% (active) | -1.69% (active) | 
14 | O=C(c1ccc([N+](=O)[O-])c([N+](=O)[O-])c1O)n1[nH]c(=O)c2ccccc2c1=O | 39.1% | 66.7% | 93.5% | 72.9% | 61.1% | 74.1% | 77.8% | 56.6% | 92.7% | 
15 | O=C(NCCCCC(c1ccc(F)cc1)c1ccc(F)cc1)NCCCc1cccnc1 | 14% | 14.4% | 53% | 24.5% | 26.4% | 11.5% | -90.5% (active) | 42.5% | 20.8% | 
16 | CN1CCCN(Cc2ccc(C(=O)Nc3cccc(Nc4ccc5c(O)cccc5n4)c3)cc2C(F)(F)F)CC1 | -55.6% (active) | -55.2% (active) | 13.9% | -81.2% (active) | -65.7% (active) | 2.18% (active) | -100% (active) | -95.5% (active) | -100% (active) | 
17 | CCCn1c(O)c(N=Nc2nc(-c3cc4ccccc4oc3=O)cs2)c2cc(Br)ccc21 | 90.4% | 110% | 94.7% | 90.3% | 86% | 96.3% | 95.5% | 83.6% | 101% | 
18 | CN1CCN(c2ccc(C(=O)/C=C/c3cc(C(F)(F)F)ccc3Cl)cc2)CC1 | -86.4% (active) | 0.637% (active) | 42.9% | -99.2% (active) | -74.5% (active) | -40.3% (active) | -90.6% (active) | -100% (active) | -97.6% (active) | 
19 | N#Cc1ccc(-c2nn(-c3ccc(C(=O)O)cc3)cc2CNc2cc(Cl)cc(C(F)(F)F)c2)cc1 | 7.93% (active) | 18.8% | 31% | 20.9% | 18.5% | 14.1% | -64.1% (active) | -24% (active) | 12.2% | 
20 | O=C(Cn1cc(CSc2nnc3oc4ccccc4n23)nn1)Nc1cccc(Cl)c1 | 62.4% | 82.3% | 51% | 74.5% | 70.6% | 50.4% | 58.3% |  | 81.5% | 49.6%
21 | CO[C@H]1CSS[C@@H]1Cn1nc(-c2ccc(Oc3ccccc3)cc2)c2c(N)ncnc21 | 22.1% | 17.2% | 104% | 29.6% | 24.6% | 41.2% | -4.24% (active) | 36.8% | -35.8% (active) | 
22 | Nc1cc(-c2cccc(C(=O)NCc3ccc4c(c3)OCO4)c2)ccn1 | 95.8% | 111% | 86% | 95.2% | 92.2% | 103% | 91.7% | 89.5% | 103% | 
23 | Cc1noc2c(Cc3ccc([N+](=O)[O-])cc3)nn(CC(=O)N/N=C/c3ccc(Cl)cc3)c(=O)c12 | 80.5% | 62.3% | 44.9% | 42.2% | 12.7% | 59.5% | 88.4% | 40.7% | 69.9% | 
24 | COc1cccc(C(N)=Nc2ccc(OCCCCCCn3cncn3)cc2)c1 | 16.8% | -27.9% (active) | 54.4% | 37.6% | 10.3% | 34.4% |  | 36% | 51.4% | 
25 | COC1=C[C@]23CCC(=O)N2CCc2cc4c(cc2[C@@H]3[C@@H]1OC(=O)CCCC(C)C)OCO4 | 23.1% | 32.2% | 120% | 28% | 43.3% | 42.5% | 25.9% | 7.89% (active) | 64.4% | 
26 | CCCSc1nc(NC2CC2)c(C#N)c(-c2ccc(OC)cc2)n1 | 95.4% | 90.1% | 103% | 70.3% | 87.4% | 95.3% | 98.2% | 93.9% | 118% | 
27 | CCOc1ccc(Nc2nc3ccccc3nc2Nc2ccc(OCC)cc2)cc1 | 26.8% | 27.9% | 90.9% | 39.7% | 32.3% | 19.8% | 81.6% | 83.8% | 99% | 
28 | O=C(Nc1ccc(Cl)c(C(F)(F)F)c1)c1cncc(C#Cc2cnc3ccc(N4CCOCC4)nn23)c1 | 15.8% | 8.82% (active) | -1.28% (active) | -10.8% (active) | 20.2% | 23.4% | 4.01% (active) | -48.9% (active) | 0.817% (active) | 

From PubChem BioAssay (NCI)
